The source made the active and inactive calls. Unless noted, no rule for the calls is given here.
How the values were obtained:
[1] = test system: Wnt5a (protein binding on small-molecule microarray); test: Wnt5a binders on small-molecule microarray, primary screen, biophysical, 635/667 nm fluorescence (AID 1142); conditions: 635 nm fluorescence, higher = more signal;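 also: fluorescence read at 667 nm with signal to noise per printed feature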
[2] = cell viability in Huh7 cells, primary screen, cytotoxicity control for HCV replication inhibitor project, CellTiter-Glo luminescence, basal, 48 h (AID 1143); conditions: Huh7 HCV replicon, higher = more signal, called active from +8 up or from −8 down;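 also: Huh7 hepatoma cells carrying a hepatitis C replication reporter with no stimulus; test concentration not given here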
[3] = P. aeruginosa biofilm formation inhibitors, primary screen, PAO1 strain, BacTiter-Glo luminescence, LB-PBS (AID 1144); conditions: 12 h, higher = more signal
[4] = CREB reporter modulators without forskolin, primary screen, cell-based, PC12, CRE-LacZ reporter, unstimulated (AID 1145); conditions: no forskolin, luminescence, 4.5 h, higher = more signal, called active from +8 up or from −8 down
[5] = CREB reporter modulators under forskolin, primary screen, cell-based, PC12, CRE-LacZ reporter, forskolin-stimulated (AID 1146); conditions: luminescence, 4.5 h, higher = more signal, called active from +8 up or from −8 down;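 also: PC12 cells with 6xCRE LacZ reporter stimulated by forskolin 10 µM; beta-galactosidase reporter signal reflecting CREB driven transcription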
[6] = biological target: Streptavidin (Streptomyces avidinii) (UniProt P22629); test: streptavidin binders on small-molecule microarray, primary screen, artefact control for SMM compound annotation, biophysical, 635/667 nm fluorescence (AID 1147); conditions: streptavidin binding, higher = more signal;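 also: signal reflects streptavidin binding to arrayed compounds as a control protein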
[7] = small-molecule binders of probe aInhba, primary screen, biochemical, small-molecule microarray, 635/667 nm fluorescence (AID 1148); conditions: higher = more signal;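 also: score merges 667nm spot fluorescence with signal-to-noise for antibody binding to printed compounds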
Torsin-1A (Homo sapiens) [8] = biological target: Torsin-1A (Homo sapiens) (UniProt O14656); test: torsin A binders from cell lysate, primary screen, small-molecule microarray, wild-type, 635/667 nm (AID 1149); conditions: COS7 hTOR1A-WT lysate, 635 nm fluorescence, higher = more signal
Torsin-1A (Homo sapiens) [9] = biological target: Torsin-1A (Homo sapiens) (UniProt O14656); test: small-molecule binders of mutant TOR1A in lysate, primary screen, cell lysate, small-molecule microarray, COS7 lysate, 635/667 nm fluorescence (AID 1150); conditions: COS7 hTOR1A mutant lysate, 635 nm fluorescence, higher = more signal;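 also: score pools 667 nm emission and signal to noise measuring lysate protein binding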
[10] = test system: Sonic hedgehog protein (Shh); test: small-molecule binders of Shh protein, primary screen, biochemical, small-molecule microarray, 635/667 nm fluorescence (AID 1151); conditions: small-molecule microarray binding, 635 nm fluorescence; higher = more signal;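 also: Shh protein binding to compounds spotted on small-molecule microarray slides; score combines spot fluorescence intensity with signal-to-noise across triplicate slides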
[11] = E. coli DRC41 culture turbidity changes, primary screen, E. coli filamentation inducer project, strain DRC41, OD650, 48 h (AID 1152);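 also: E. coli MC1000 strain DRC41 lacking acrAB efflux pump and sulA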; conditions: E. coli DRC41 (acrAB sulA), higher = more signal, called active from +8 up or from −8 down
[12] = small-molecule binders of probe aLefty1, primary screen, biochemical, small-molecule microarray, 635/667 nm fluorescence (AID 1153); conditions: higher = more signal;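 also: score merges spot fluorescence with signal-to-noise ratio from the scanned slide images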
[13] = PSAC antagonists in infected red cells, primary screen, cell-based, P. falciparum Indochina, OD700, 1 h (AID 1154); conditions: P. falciparum Indochina infected RBC osmotic lysis, higher = more signal, called active from +8 up or from −8 down
[14] = PSAC antagonists in infected red cells, primary screen, cell-based, P. falciparum Indochina, OD700, 2 h (AID 1155);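 also: lysis reports solute entry through the parasite surface anion channel PSAC; channel blockers reduce lysis of infected cells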; conditions: P. falciparum Indochina infected erythrocytes, osmotic lysis OD700; higher = more signal, called active from +8 up or from −8 down
[15] = osmotic lysis modulators in infected erythrocytes, primary screen, PSAC antagonist project, cell-based, P. falciparum Indochina, OD700, 3 h (AID 1156); conditions: higher = more signal, called active from +8 up or from −8 down
[16] = PSAC antagonists in infected red cells, primary screen, cell-based, P. falciparum Indochina, OD700, 18 h (AID 1157); conditions: P. falciparum Indochina infected erythrocytes, osmotic lysis OD700, 18 h; higher = more signal, called active from +8 up or from −8 down
[17] = modulators of S6 phosphorylation in cells, primary screen, cell-based, A549, cytoblot, luminescence, serum-stimulated (AID 1158); conditions: A549 phospho-S6 cytoblot, 5 h, higher = more signal;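 also: serum-stimulated A549 lung adenocarcinoma cells; signal is phosphorylated S6 detected by cytoblot immunostaining with HRP secondary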
[18] = biological target: NADPH oxidase 2 (Homo sapiens) (UniProt P04839); test: NOX2-dependent H2O2 signal modulators, primary screen, NOX inhibitor project, cell-based, HEK293-NOX2, PMA-stimulated, Amplex Red fluorescence (AID 1159); conditions: 45 min, higher = more signal, called active from +8 up or from −8 down; also: test concentration not given here
[19] = biological target: NADPH oxidase 4 (Homo sapiens) (UniProt Q9NPH5); test: NOX4-dependent H2O2 signal modulators, primary screen, NOX inhibitor project, cell-based, HEK293-NOX4, tetracycline-induced, Amplex Red fluorescence (AID 1160); conditions: 45 min, higher = more signal, called active from +8 up or from −8 down
[20] = biological target: NADPH oxidase 5 (Homo sapiens) (UniProt Q96PH1); test: NOX5-dependent H2O2 signal modulators, primary screen, NOX inhibitor project, cell-based, HEK293-NOX5, Amplex Red fluorescence (AID 1161); conditions: HEK293-NOX5, ionomycin, 45 min, higher = more signal
NADPH oxidase 5 (Homo sapiens), sequence (Q96PH1 whole entry, looked up): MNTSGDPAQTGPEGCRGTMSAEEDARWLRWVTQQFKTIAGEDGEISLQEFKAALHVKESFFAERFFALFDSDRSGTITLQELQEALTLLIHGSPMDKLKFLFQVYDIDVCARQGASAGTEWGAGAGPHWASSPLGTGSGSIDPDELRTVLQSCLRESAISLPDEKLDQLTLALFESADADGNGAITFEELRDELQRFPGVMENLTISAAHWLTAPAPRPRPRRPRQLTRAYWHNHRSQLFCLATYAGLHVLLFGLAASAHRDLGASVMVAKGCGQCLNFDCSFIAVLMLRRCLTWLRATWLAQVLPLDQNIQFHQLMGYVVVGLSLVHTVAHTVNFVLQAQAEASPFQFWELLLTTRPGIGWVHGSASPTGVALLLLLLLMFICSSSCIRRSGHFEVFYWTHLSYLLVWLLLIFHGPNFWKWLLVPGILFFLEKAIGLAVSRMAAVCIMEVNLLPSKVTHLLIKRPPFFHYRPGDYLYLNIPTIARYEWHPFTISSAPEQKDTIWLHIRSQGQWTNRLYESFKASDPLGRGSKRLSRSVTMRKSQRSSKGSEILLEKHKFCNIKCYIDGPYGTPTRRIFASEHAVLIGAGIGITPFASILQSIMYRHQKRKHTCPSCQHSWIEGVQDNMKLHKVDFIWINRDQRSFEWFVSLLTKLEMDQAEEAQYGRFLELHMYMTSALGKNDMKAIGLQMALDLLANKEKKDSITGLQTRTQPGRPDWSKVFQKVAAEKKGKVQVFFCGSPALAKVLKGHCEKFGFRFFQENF

NADPH oxidase 4 (Homo sapiens), sequence (Q9NPH5 whole entry, looked up): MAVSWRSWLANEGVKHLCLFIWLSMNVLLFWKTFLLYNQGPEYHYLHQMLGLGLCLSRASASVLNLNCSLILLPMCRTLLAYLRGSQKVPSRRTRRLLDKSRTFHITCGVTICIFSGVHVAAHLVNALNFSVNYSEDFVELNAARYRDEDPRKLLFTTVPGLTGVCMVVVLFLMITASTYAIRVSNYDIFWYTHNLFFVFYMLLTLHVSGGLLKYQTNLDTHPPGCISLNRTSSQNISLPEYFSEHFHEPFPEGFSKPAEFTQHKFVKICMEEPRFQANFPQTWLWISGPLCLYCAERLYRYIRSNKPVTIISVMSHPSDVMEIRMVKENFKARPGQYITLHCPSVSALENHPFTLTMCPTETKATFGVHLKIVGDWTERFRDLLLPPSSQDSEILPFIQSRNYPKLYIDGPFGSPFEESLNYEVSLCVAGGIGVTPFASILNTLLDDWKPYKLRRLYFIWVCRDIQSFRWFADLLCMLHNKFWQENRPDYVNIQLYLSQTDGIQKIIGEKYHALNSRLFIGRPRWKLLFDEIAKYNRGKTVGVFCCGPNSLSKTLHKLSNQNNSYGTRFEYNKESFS
NADPH oxidase 2 (Homo sapiens), sequence (P04839 whole entry, looked up): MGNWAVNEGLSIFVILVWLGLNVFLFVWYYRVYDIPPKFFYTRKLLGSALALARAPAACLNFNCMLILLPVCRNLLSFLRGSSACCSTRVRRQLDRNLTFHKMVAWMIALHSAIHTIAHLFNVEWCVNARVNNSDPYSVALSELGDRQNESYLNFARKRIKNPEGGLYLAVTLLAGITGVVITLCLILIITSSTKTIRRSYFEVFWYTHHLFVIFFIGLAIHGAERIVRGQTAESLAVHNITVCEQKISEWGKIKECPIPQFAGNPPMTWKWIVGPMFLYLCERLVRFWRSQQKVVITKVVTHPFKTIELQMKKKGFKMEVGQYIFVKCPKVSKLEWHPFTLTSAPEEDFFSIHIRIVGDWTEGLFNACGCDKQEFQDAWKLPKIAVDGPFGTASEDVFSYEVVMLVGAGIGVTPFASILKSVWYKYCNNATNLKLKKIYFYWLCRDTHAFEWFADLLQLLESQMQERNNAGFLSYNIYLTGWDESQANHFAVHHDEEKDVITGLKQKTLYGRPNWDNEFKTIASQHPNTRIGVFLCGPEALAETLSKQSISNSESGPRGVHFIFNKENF
Streptavidin (Streptomyces avidinii), sequence (P22629 whole entry, looked up): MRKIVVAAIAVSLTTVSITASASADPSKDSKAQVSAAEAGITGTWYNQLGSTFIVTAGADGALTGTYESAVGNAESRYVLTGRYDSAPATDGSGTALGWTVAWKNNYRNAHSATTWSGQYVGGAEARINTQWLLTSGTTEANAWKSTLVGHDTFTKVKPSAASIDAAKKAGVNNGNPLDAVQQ
Torsin-1A (Homo sapiens), sequence (O14656 whole entry, looked up): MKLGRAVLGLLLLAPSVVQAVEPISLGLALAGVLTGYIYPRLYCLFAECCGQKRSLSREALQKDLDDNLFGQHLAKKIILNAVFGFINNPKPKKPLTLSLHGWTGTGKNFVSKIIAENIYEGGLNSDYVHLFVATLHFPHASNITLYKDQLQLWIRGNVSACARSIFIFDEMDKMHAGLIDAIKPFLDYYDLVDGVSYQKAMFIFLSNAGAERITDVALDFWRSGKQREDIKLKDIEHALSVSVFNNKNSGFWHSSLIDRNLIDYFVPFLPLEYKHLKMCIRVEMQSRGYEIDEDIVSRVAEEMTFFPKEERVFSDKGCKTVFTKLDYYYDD

Compound: CCOC(=O)C1=CCC(c2ccc(F)cc2)N(S(=O)(=O)c2ccc(C)cc2)C1 (stereo not given)
- composite z-score [1]: 0.0848
- z-score [2]: -2.8 (inactive)
- z-score [3]: 0.046 (inactive)
- z-score [4]: 0.481 (inactive)
- z-score [5]: -0.323 (inactive)
- composite z-score [6]: 0.407
- composite z-score [7]: -0.0963
- composite z-score (Torsin-1A (Homo sapiens) [8]): 0.827
- composite z-score (Torsin-1A (Homo sapiens) [9]): 0.203
- composite z-score [10]: -0.282
- z-score [11]: -1 (inactive)
- composite z-score [12]: -0.147
- z-score [13]: 1.44 (inactive)
- z-score [14]: 0.952 (inactive)
- z-score [15]: -0.421 (inactive)
- z-score [16]: 0.363 (inactive)
- z-score [17]: -0.566
- z-score [18]: 0.396 (inactive)
- z-score [19]: -0.0222 (inactive)
- z-score [20]: 0.315

Compound: CCCC[C@H]1C[C@@H]1[C@@H]1N(P(=O)(c2ccccc2)c2ccccc2)C[C@@](O)(c2ccccc2)CC12CC2
- composite z-score [1]: -0.0443
- z-score [2]: -3.13 (inactive)
- z-score [3]: 0.922 (inactive)
- z-score [4]: -0.185 (inactive)
- z-score [5]: 1.18 (inactive)
- composite z-score [6]: 1.15
- composite z-score [7]: 0.108
- composite z-score (Torsin-1A (Homo sapiens) [8]): -0.318
- composite z-score (Torsin-1A (Homo sapiens) [9]): 0.409
- composite z-score [10]: -1.02
- z-score [11]: -1.84 (inactive)
- composite z-score [12]: 0.404
- z-score [13]: 2.07 (inactive)
- z-score [14]: 1.07 (inactive)
- z-score [15]: 0.425 (inactive)
- z-score [16]: 1.55 (inactive)
- z-score [17]: -0.443
- z-score [18]: -0.476 (inactive)
- z-score [19]: -0.925 (inactive)
- z-score [20]: -2.1

Compound: COCCOC(=O)N1C(=O)[C@@]2(c3ccccc31)[C@H](c1ccc(OCCO)cc1)N1[C@H](c3ccccc3)[C@H](c3ccccc3)OC(=O)[C@H]1[C@@H]2C(=O)N1CCc2cc(OC)c(OC)cc2C1
- composite z-score [1]: 0.349
- z-score [2]: -2.12 (inactive)
- z-score [3]: -1.28 (inactive)
- z-score [4]: 0.623 (inactive)
- z-score [5]: 2.12 (inactive)
- composite z-score [6]: 0.743
- composite z-score [7]: 0.505
- composite z-score (Torsin-1A (Homo sapiens) [8]): 0.518
- composite z-score (Torsin-1A (Homo sapiens) [9]): 0.153
- composite z-score [10]: 1.84
- z-score [11]: 0.341 (inactive)
- composite z-score [12]: 0.358
- z-score [13]: 12.7 (active)
- z-score [14]: 3.86 (inactive)
- z-score [15]: 1.99 (inactive)
- z-score [16]: 2.18 (inactive)
- z-score [17]: 0.828
- z-score [18]: 1.16 (inactive)
- z-score [19]: 1.52 (inactive)
- z-score [20]: -0.259

Compound: CC(C)OC(=O)C=C1C[C@@H](c2cccc(Cl)c2)O[C@@H](c2cccc(Cl)c2)O1
- composite z-score [1]: -0.0889
- z-score [2]: -0.0636 (inactive)
- z-score [3]: -0.179 (inactive)
- z-score [4]: 0.192 (inactive)
- z-score [5]: 1.03 (inactive)
- composite z-score [6]: 0.776
- composite z-score [7]: 0.0956
- composite z-score (Torsin-1A (Homo sapiens) [8]): 0.686
- composite z-score (Torsin-1A (Homo sapiens) [9]): -0.365
- composite z-score [10]: -1.16
- z-score [11]: -0.411 (inactive)
- composite z-score [12]: 0.165
- z-score [13]: 0.915 (inactive)
- z-score [14]: 0.584 (inactive)
- z-score [15]: -0.159 (inactive)
- z-score [16]: 0.61 (inactive)
- z-score [17]: -0.0581
- z-score [18]: 0.215 (inactive)
- z-score [19]: -0.914 (inactive)
- z-score [20]: -0.0406

Compound: COc1ccc([Si](C)(C)[C@@H]2[C@@H](CCn3cc(CCO)nn3)O[C@]3(C(=O)N(Cc4cccc(N5C(=O)c6cccc7cccc5c67)c4)c4ccccc43)[C@H]2C)cc1
- composite z-score [1]: 0.206
- z-score [2]: -7.96 (inactive)
- z-score [3]: 0.000859 (inactive)
- z-score [4]: 2.93 (inactive)
- z-score [5]: -1.45 (inactive)
- composite z-score [6]: 0.942
- composite z-score [7]: -0.0589
- composite z-score (Torsin-1A (Homo sapiens) [8]): 0.119
- composite z-score (Torsin-1A (Homo sapiens) [9]): 0.141
- composite z-score [10]: 2.08
- z-score [11]: 0.259 (inactive)
- composite z-score [12]: -0.0011
- z-score [13]: 4.42 (inactive)
- z-score [14]: 1.6 (inactive)
- z-score [15]: 1.22 (inactive)
- z-score [16]: -0.682 (inactive)
- z-score [17]: 1.16
- z-score [18]: 1.58 (inactive)
- z-score [19]: 1.76 (inactive)
- z-score [20]: 1.3

Compound: O=C(CS)NCCCCCNC(=O)[C@@H]1C[C@@H]2C(=O)NCC(=O)N2[C@@H]1c1cccc(OCCO)c1
- composite z-score [1]: 0.134
- z-score [2]: -0.556 (inactive)
- z-score [3]: -1.2 (inactive)
- z-score [4]: -0.268 (inactive)
- z-score [5]: 0.0712 (inactive)
- composite z-score [6]: -0.774
- composite z-score [7]: 0.136
- composite z-score (Torsin-1A (Homo sapiens) [8]): 0.396
- composite z-score (Torsin-1A (Homo sapiens) [9]): -0.0657
- composite z-score [10]: 1.77
- z-score [11]: 3.02 (inactive)
- composite z-score [12]: 0.269
- z-score [13]: 2.11 (inactive)
- z-score [14]: 0.151 (inactive)
- z-score [15]: -1.32 (inactive)
- z-score [16]: -1.85 (inactive)
- z-score [17]: 1.86
- z-score [18]: 1.52 (inactive)
- z-score [19]: 1.06 (inactive)
- z-score [20]: 1.49

Compound: CO[C@H]1O[C@H](CO)[C@@H](OC(=O)Nc2ccccc2-c2ccccc2)[C@H](OC(=O)Nc2ccccc2-c2ccccc2)[C@@H]1OC(=O)Nc1ccccc1-c1ccccc1
- composite z-score [1]: 0.689
- z-score [2]: -3.41 (inactive)
- z-score [3]: -0.399 (inactive)
- z-score [4]: 0.391 (inactive)
- z-score [5]: 0.0225 (inactive)
- composite z-score [6]: 1.08
- composite z-score [7]: 0.173
- composite z-score (Torsin-1A (Homo sapiens) [8]): 0.1
- composite z-score (Torsin-1A (Homo sapiens) [9]): 0.53
- composite z-score [10]: 1.37
- z-score [11]: 1.23 (inactive)
- composite z-score [12]: 0.407
- z-score [13]: 1.79 (inactive)
- z-score [14]: 1.44 (inactive)
- z-score [15]: 0.552 (inactive)
- z-score [16]: 0.938 (inactive)
- z-score [17]: -0.296
- z-score [18]: 2.02 (inactive)
- z-score [19]: 0.114 (inactive)
- z-score [20]: -0.114

Compound: C=C[C@H](C)[C@@H](OC(=O)Nc1ccc(SC)cc1)c1ccc(O)c2ccccc12
- composite z-score [1]: 0.64
- z-score [2]: -1.08 (inactive)
- z-score [3]: -0.492 (inactive)
- z-score [4]: -0.505 (inactive)
- z-score [5]: 1.69 (inactive)
- composite z-score [6]: 1.26
- composite z-score [7]: -0.0375
- composite z-score (Torsin-1A (Homo sapiens) [8]): 0.163
- composite z-score (Torsin-1A (Homo sapiens) [9]): 0.165
- composite z-score [10]: 1.76
- z-score [11]: -0.751 (inactive)
- composite z-score [12]: 0.0942
- z-score [13]: 27.7 (active)
- z-score [14]: 9.84 (active)
- z-score [15]: 2.51 (inactive)
- z-score [16]: 1.31 (inactive)
- z-score [17]: 1.23
- z-score [18]: -5.52 (inactive)
- z-score [19]: -1.45 (inactive)
- z-score [20]: 0.894

From PubChem BioAssay
